High-throughput results from PubChem.
CYP2C9 inh = blocks human cytochrome P450 2C9 | P11712 | CYP2C9 Supersomes, luciferin-H conversion, luminescence | inhibition, % at 5 µM | 96,000 tested, 20% active;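 active means blocking of liver enzyme CYP2C9 beyond about 50% at 5 µM, limit read from the data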
CYP2C19 inhib = blocks human cytochrome P450 2C19. CYP2C19 Supersomes, luciferin-H EGE luminescence, 30 min. inhibition, % at 5 µM. 96,000 tested, 21% active;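 active means CYP2C19 inhibition above a set limit at 5 µM in the primary screen, cut at about 50% in these data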
Target sequence (P33261 whole entry, looked up): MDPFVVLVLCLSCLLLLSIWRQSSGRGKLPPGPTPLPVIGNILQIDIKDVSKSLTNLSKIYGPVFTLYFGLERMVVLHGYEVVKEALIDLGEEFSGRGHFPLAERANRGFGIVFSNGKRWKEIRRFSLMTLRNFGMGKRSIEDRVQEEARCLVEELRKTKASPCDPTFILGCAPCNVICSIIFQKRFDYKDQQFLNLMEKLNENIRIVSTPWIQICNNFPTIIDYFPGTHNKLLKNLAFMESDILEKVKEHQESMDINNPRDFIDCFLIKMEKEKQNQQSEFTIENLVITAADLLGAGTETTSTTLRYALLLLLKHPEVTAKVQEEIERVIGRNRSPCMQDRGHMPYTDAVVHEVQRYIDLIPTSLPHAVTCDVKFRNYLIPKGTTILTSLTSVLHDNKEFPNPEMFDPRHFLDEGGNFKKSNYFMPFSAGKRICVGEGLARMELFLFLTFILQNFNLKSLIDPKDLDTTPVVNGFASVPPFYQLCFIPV
PostGolgi ctrl = yeast control strain growth, post-Golgi counter-screen; inhibition, % at 10 µM; 98,000 tested, 5% active; AID 738; efflux-deficient yeast background strain, growth absorbance A615, 16 h
CYP2C19 activ = cytochrome P450 2C19 (human) activation; recombinant CYP2C19, luciferin-H EGE luminescence; hits give high values; 0 = fully inhibited enzyme, 1 = untreated enzyme; activation factor at 5 µM; 96,000 tested, under 10 active;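 active means activation factor of at least 2 at 5 µM in the primary screen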
PostGolgi yeast = growth inhibition of a yeast mutant, post-Golgi transport screen; AID 739; 98,000 tested, 0.9% active; inhibition, % at 10 µM; post-Golgi transport phenotypic cell assay;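 further: yeast cells grown in 1536-well plates; yeast grown about 18 h at 30C before absorbance read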
CYP2C9 activ = activators of human CYP2C9; recombinant CYP2C9, luciferin-H conversion, luminescence; hits give high values; factor 1 = untreated enzyme, 0 = blocked; activation factor at 5 µM; 96,000 tested, 1.4% active;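 active means activation factor of 2 or more for CYP2C9 at a 5 µM dose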
Of the large screens only hits and unclear results are named; the others gave an inactive call. Compounds with a hit are over-represented: about 32% of the library has one in this group of screens. Unless noted, no stated cut-off is given here; in the data, active means inhibition above about 30%; inactive means the rest.

O=S(=O)(N/N=C\C=C\c1ccccc1)c1ccc(Cl)cc1	CYP2C9 inh 95.8
CCC(C)(C)n1nnnc1C(c1ccc(C)cc1)N1CCN(Cc2cccnc2)CC1 (stereo not drawn)	none
CCCN(CCC)CCSc1nc(O)c(C(C)C)c(=O)[nH]1	none
Cc1cc(C)c(C#N)c(SCC(=O)NC(C)(C)C)n1	none
CCCc1nc(SCC(=O)N2CCc3ccccc3C2)c2ccccc2n1	CYP2C9 inh 78, CYP2C19 inhib 57, PostGolgi ctrl 33
O=C(Cc1ccc(Cl)cc1)Nc1ccc(-c2nnc(-c3ccco3)o2)cc1	CYP2C9 inh 76, CYP2C19 inhib 55, PostGolgi yeast 31
Nc1nnc(Cc2ccc(Cl)c(Cl)c2)s1	CYP2C19 inhib 58
O=C(Nc1ccc2c(c1)CCC2)c1cc(S(=O)(=O)N2CCN(c3ccccc3)CC2)ccc1Cl	CYP2C9 inh 56
Cc1ccccc1NC(=O)CSc1nnc(-c2ccco2)c(-c2ccco2)n1	CYP2C9 inh 77
COc1ccc(Oc2nc(C)cc(C)c2S(=O)(=O)c2ccc(C)cc2)cc1	none
O=C1C(C=NCc2ccncc2)=C(O)c2ccccc21	CYP2C9 inh 85, CYP2C19 inhib 76
COC(=O)CCC(NC(=O)OCc1ccccc1)C(=O)NC(CC(C)C)C(=O)OC (stereo not drawn)	CYP2C9 inh 68.0
Cc1ncsc1C(=O)NCc1ccc(N2CCCC2=O)cc1	none
COc1ccc(N=c2oc3cc(O)ccc3cc2C(=O)NCC2CCCO2)c(OC)c1 (stereo not drawn)	none
CCCc1cc(N2CCN(C(=O)c3ccco3)CC2)n2c(nc3ccccc32)c1C#N	CYP2C9 inh 76.4
COC(=O)c1ccc(/C=N/NC(=O)CC(=O)NCC(C)C)cc1	none
Cc1cnc(NC(=O)CSc2nnc(-c3cccs3)n2C)s1	none
CC(=O)Nc1ccc(Oc2nc(C)cc(C)n2)cc1	none
COCCCn1c(SCC(=O)N2CCCC(C)C2)nnc1-c1ccco1 (stereo not drawn)	none
CCOC(=O)CSC1=C(C#N)C(=O)NC2(CCCCC2)S1	CYP2C9 inh 61
Cc1cccc(N2CCN(S(=O)(=O)c3c(C)[nH]c(=O)[nH]c3=O)CC2)c1C	CYP2C19 inhib 50.2
O=S(=O)(N/N=C/c1c(F)cccc1Cl)c1ccccc1	CYP2C19 inhib 66.0
OCCN=C(c1ccccc1)C12CN3CN(CN(C3)C1)C2	none
Cc1ccc(CNC(=O)CSc2nc(C)cc(C)c2C#N)cc1	CYP2C19 inhib 57
COc1ccc(C(=O)/C=C\N2CCOCC2)cc1	none
CCOc1ccc(CCNC(=O)C(C)n2nc(C)n3c(cc4occc43)c2=O)cc1OCC (stereo not drawn)	CYP2C9 inh 62.2
O=C(NCCc1c[nH]c2ccccc12)c1ccc(S(=O)(=O)NCc2ccco2)cc1	CYP2C9 inh 84, CYP2C19 inhib 84
CCCOc1ccc2oc(=O)c3c(c2c1)CCCN3C(=O)CN1CCc2ccccc2C1	CYP2C9 inh 64, CYP2C19 inhib 89
COc1ccccc1NC(=O)CCn1cccc1	none
O=C(/C=C/c1ccccc1)N1CCC(Cc2ccccc2)CC1	none
Cc1ccc(NC(=O)C2=C(O)c3sccc3N(C)S2(=O)=O)cc1	CYP2C9 inh 63.6
O=C(OCC(=O)N1CCN(C(=O)c2ccco2)CC1)c1cc(=O)c2ccccc2o1	none
Cc1ccc(CNC(=O)CS(=O)CC(=O)O)cc1 (stereo not drawn)	none
COc1nc(-c2ccccc2)cc(-c2ccc(OC)c(OC)c2)n1	CYP2C9 inh 80, CYP2C19 inhib 76, PostGolgi ctrl 38
CCn1c(SCC(=O)Nc2nccs2)nnc1-c1ccc(S(=O)(=O)N2CCCCC2)cc1	none
CC(C)C(NC(=O)OC(C)(C)C)C(=O)N1CCCC1C(=O)NC(Cc1ccccc1)C(N)=O (stereo not drawn)	none
COc1c(C)cccc1C(=O)Nc1ccc(CN2CCCCC2)cc1	none
CCCNC(=O)c1ccc(CNc2c(N3CCC(C(=O)OCC)CC3)c(=O)c2=O)cc1	none
O=S(=O)(NCc1ccccc1)c1ccc(S(=O)(=O)N2CCCCC2)cc1	none
Cc1ccc(C(=O)NNC(=O)c2ccc(SCC3CCCO3)c([N+](=O)[O-])c2)cc1 (stereo not drawn)	none
CN(C)CCNC(=O)c1ccc(COc2ccc(Cl)cc2Cl)cc1	none
C=CCOC(=O)CCC(=O)Nc1cccc2ccccc12	CYP2C19 inhib 80
COC(=O)c1cnn2c3c(c(C)nc12)CCCC3	none
Cc1ccc(-c2cc(C(=O)N3CCN(C(=O)c4ccco4)CC3)no2)cc1	CYP2C9 inh 54, CYP2C19 inhib 78
O=C(CCNC(=O)Cn1cnc2ccccc2c1=O)NCC1COc2ccccc2O1 (stereo not drawn)	none
O=C(Cn1c(O)c(/C=C2\C=Nc3ccc(Br)cc32)sc1=O)N1CCCC1	CYP2C9 inh 90.7, CYP2C19 inhib 69.5, PostGolgi ctrl 36.6
CC(C)(C)c1cc(C(=O)N/N=C/c2ccc(F)cc2)n(-c2ccccc2)n1	CYP2C9 inh 64.6
O=S(=O)(c1cccs1)N1CCCc2cccc(O)c21	CYP2C19 inhib 65.9, CYP2C9 activ 2.9
O=C(O)C1C2C=CC(C2)C1C(=O)Nc1ccc(C(=O)N2CCCCC2)c(Cl)c1 (stereo not drawn)	none
COC(=O)[C@H](C)NC(=O)Nc1cccc(C)c1	none
Cc1ccc(-c2nn(-c3ccccc3)cc2C(=O)N2CCOCC2)cc1	CYP2C9 inh 71, CYP2C19 inhib 54
COC(=O)Cn1c(CCS(=O)(=O)c2ccc(Cl)cc2)nc2ccccc21	none
CC1CCCCC12NC(=O)N(CC(=O)Nc1sc3c(c1C(N)=O)CCC3)C2=O (stereo not drawn)	CYP2C9 inh 70.5
CC1(C)Cc2ccccc2-c2n[nH]c(=S)n21	CYP2C9 inh 52.7
Cc1ccc(C(C(=O)NC2CCCC2)N(C(=O)Cc2cccs2)c2ccc(C)c(C)c2)o1 (stereo not drawn)	none
COC(=O)c1ccc(Cl)c(NC(=O)CN(c2ccc3c(c2)OCO3)S(C)(=O)=O)c1	CYP2C9 inh 86.8, CYP2C19 inhib 89.7
CC(C)NC(=O)c1cc2cc(Br)ccc2oc1=O	CYP2C9 inh 50, CYP2C19 inhib 61
O=C(O)CCC(=O)c1c[nH]c2ccccc12	none
Cc1nc2nc3c(c(=O)n2[nH]1)CCCC3	none
Cc1cc(C)c(NC(=O)/C(=C/c2ccco2)c2ccccc2)c(C)c1	CYP2C9 inh 67.9, CYP2C19 inhib 76.8
Cc1cc(N2CCN(c3ccccc3F)CC2)nc2cc(O)ccc12	CYP2C19 inhib 57, CYP2C9 activ 2
CCN(CC)S(=O)(=O)c1cccc(-c2nnc(SCc3nnc(-c4cccs4)o3)n2N)c1	CYP2C9 inh 76, CYP2C19 inhib 58
C=CCSc1nnc2nc3[nH]c4c(C)cccc4c3nn12	none
O=C(Nc1ccccc1Cl)c1cc(S(=O)(=O)N2CCOCC2)cs1	PostGolgi ctrl 31
O=C(CN1C(=O)C2C3C=CC(C3)C2C1=O)Nc1nc(SCc2ccc(Cl)cc2)n[nH]1 (stereo not drawn)	CYP2C19 inhib 60
COc1ccccc1NC(=O)Cn1c(=O)n2nc(C)nc2c2ccccc21	none
